Source: PubChem
Shown are actives, neighbours in structure and some others; about 0.85% of the full set was active somewhere.
S-ASM inh: blocks human secretory acid sphingomyelinase; placental ASM, HMU-PC fluorogenic substrate, 60 min; P17405; Potency, µM (highest dose often 57.5 µM), for the others: top-dose activity change, negative = inhibition, usual class: inhibitors; AID 504937; hit rate 0.006% among 340,000; active = well fitted inhibition curve with a large enough effect; inconclusive = small, poorly fitted or top-dose-only effect; inactive = no such curve, though single readings can be large or run the other way; also: potency is read from the fitted curve at half-maximal effect
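Human placenta-derived ASM preincubated with compound 10 min at room temperature, then reacted with 9 uM (final) fluorogenic HMU-PC substrate for 60 min at 37 C. Stop solution raises pH to 10; fluorescence read at Ex 386/Em 447 nm.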
TSHR antagonist: antagonists of human thyroid stimulating hormone receptor; P16473; TSHR-expressing cells, TSH-stimulated cAMP HTRF, 2 h; stronger effect = lower value; activity change, negative = inhibition, % at 11.5 µM; hit rate 0.2% among 330,000;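 active = activity change below a set negative limit, meaning inhibition stronger than a set level, cut at about -70% in these data; inconclusive = activity change between two set negative limits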; also: % is scaled to controls: 0 for no effect and ±100 for the full control effect
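TSHR-expressing cells, 200/well, pre-treated with compound, then stimulated with EC80 TSH (4nM final) for 2 hours at 37 deg C. cAMP measured by competitive HTRF: anti-cAMP cryptate antibody in lysis buffer plus cAMP-d2, read after 30 minutes at room temperature.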
CtBP-E1A inh: blocks the CtBP interaction with E1A; AlphaScreen GST-E1A/His-CtBP binding, 1536-well; stronger effect = lower value; AID 651724; hit rate 0.49% among 340,000; activity change, % (no concentration beside the values); also: % is scaled to controls: 0 for no effect and ±100 for the full control effect
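GST-E1A and His-tagged CtBP (125 nM each as 5X stock) were preincubated with pin-transferred compound for 2 h at 37 °C in the dark, then glutathione donor and nickel acceptor beads were added for 1 h before AlphaScreen reading.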
Chronic BCR inh: blocks chronic active B-cell receptor signaling; ABC-DLBCL IkBa-CBG/CBR reporter, luminescence ratio, 4 h; Potency, µM (titrated, usually from 46.1 µM), without a hit: at the top dose activity change, negative = inhibition, most hits filed as inhibitors; hit rate 0.05% among 340,000; AID 493014; active = well fitted inhibition curve with a large enough effect in the signal ratio, with a control signal flat, not every such curve was filed as active; inconclusive = small, poorly fitted or top-dose-only effect, or effect the other way, or a change in a side signal; the % refers to the signal ratio;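 also: potency is read from the fitted curve at half-maximal effect; plate controls were basal doxycycline-induced cells for no effect and cells given 10 µM MG132 for full effect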
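TMD8 ABC-DLBCL cells carrying doxycycline-inducible green luciferase fused to IkappaBalpha plus unfused red luciferase were exposed to compounds (up to 46 uM) for 4 hrs at 37C. Activity came from the overlap-corrected green/red luminescence ratio.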
Six1-Eya2 inh: inhibitors of human Six1/Eya2 interaction | AlphaScreen GST-Six1/His-Eya2 binding, biochemical; stronger effect = lower value | activity change, % (test concentration not listed) | hit rate 0.56% among 360,000 | AID 651725; also: % is scaled to controls: 0 for no effect and ±100 for the full control effect
Target sequence (O00167 whole entry, looked up): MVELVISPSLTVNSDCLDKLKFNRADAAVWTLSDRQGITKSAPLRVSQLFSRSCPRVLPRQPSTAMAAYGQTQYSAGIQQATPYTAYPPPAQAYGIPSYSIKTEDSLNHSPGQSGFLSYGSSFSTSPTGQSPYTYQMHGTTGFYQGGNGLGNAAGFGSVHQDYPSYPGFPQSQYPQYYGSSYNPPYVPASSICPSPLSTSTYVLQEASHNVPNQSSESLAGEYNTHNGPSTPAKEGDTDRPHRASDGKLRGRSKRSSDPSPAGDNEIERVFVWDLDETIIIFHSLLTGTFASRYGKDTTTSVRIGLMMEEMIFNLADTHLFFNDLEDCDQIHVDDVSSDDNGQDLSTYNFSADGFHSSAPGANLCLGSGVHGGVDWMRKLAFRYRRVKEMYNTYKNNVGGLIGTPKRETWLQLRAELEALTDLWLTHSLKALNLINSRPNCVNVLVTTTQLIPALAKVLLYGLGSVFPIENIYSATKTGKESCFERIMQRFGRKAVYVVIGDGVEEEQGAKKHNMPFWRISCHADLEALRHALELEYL
Target sequence (Q15475 whole entry, looked up): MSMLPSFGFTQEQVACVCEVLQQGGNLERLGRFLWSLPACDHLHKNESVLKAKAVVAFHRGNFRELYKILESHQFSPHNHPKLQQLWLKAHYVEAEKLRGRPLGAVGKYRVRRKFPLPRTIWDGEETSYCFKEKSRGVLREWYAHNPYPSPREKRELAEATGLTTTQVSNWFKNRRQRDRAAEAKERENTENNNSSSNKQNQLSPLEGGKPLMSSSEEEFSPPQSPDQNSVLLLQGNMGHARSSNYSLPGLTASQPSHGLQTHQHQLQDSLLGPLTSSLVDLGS
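AlphaScreen with GST-Six1 and His-Eya2 (5X mix: 250 nM and 500 nM), glutathione donor and nickel acceptor beads; buffer 50 mM Tris pH 8.0, 300 mM NaCl, 1 mM TCEP; 1 h at 37 C in the dark.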
Numbers without * were called inactive; ? = inconclusive; nt = not tested or not shown; [ ] = another dose, or the depositor's remark. Rule as the data show it, unless noted: active = activity change below about -65%; inconclusive = mostly about -30% to -63%; inactive = weaker than that.

SMILES	S-ASM inh	TSHR antagonist	CtBP-E1A inh	Chronic BCR inh	Six1-Eya2 inh
O=C(Nc1ccccc1C(=O)Nc1ccccc1C(=O)O)c1ccccc1	9.8%	0.5	-67.0*	-3.0%	-81.2*
CCOC(=O)c1ncccc1NC(=O)CC(=O)Nc1cccnc1C(=O)OCC	-1.6%	nt	nt	nt	-94.9*
CCOC(=O)c1c(C)[nH]c(C(=O)N/N=C/c2cc([N+](=O)[O-])ccc2O)c1C	-13.3%	16.7	?	?	?
CC1C(=O)N2CCCc3cc(NC(=O)c4ccccc4Br)cc1c32 (stereo not drawn)	1.9%	-12.6	-6.9	23.1µM*	-7.7
O=C(Cn1ncc(Cl)c(Cl)c1=O)N1CCN(S(=O)(=O)c2ccc3ccccc3c2)CC1	-6.5%	-78.9*	-1.0	?	-22.5
Cc1cc(-c2nnc3n2N=C(c2ccc(-c4ccccc4)cc2)CS3)n[nH]1	?	-0.8	-68.5*	?	-72.0*
NC(c1csc(Nc2cc(Oc3ccccc3)ncn2)n1)C1CCCCC1 (stereo not drawn)	nt	nt	-12.0	nt	-13.3
Cc1cn(C)c(CC(=O)NCc2ccc(F)cc2)c1C(=O)O	nt	nt	nt	-9.6%	nt
CCC(=O)C1=C(c2cccc(OC)c2)N(C(=O)CC)n2c(nnc2C2CCCCC2)S1	nt	nt	nt	11.6%	nt
COCCNC(=S)N/N=C(\C)c1ccccc1O	4.5%	-3.6	?	?	-68.8*
CCN1C(=O)/C(=C2\SC(=S)N(NC(=O)c3ccccc3O)C2=O)c2ccccc21	-17.2%	0.1	-96.6*	?	-90.0*
Cc1cccnc1Nc1nc(-c2ccccn2)cs1	2.2%	-5.3	-94.9*	?	-78.5*
CCC(=O)NC(c1cccs1)c1ccc2cccnc2c1O (stereo not drawn)	5.6%	-5.1	nt	-16.1%	-93.2*
NC1(C(=O)O)CCCCC1	nt	-8.5	nt	nt	nt
CC(=NNC(=S)N(Cc1ccccn1)Cc1ccccn1)c1cnccn1	-2.3%	nt	-3.1	nt	-90.2*
CCOc1ccc(C(=O)N2CCC(c3ccncc3)CC2)cc1	nt	nt	nt	0.2%	nt
C=CC1=C(C(=O)O)N2C(=O)[C@@H](NC(=O)/C(=N\O)c3csc(N)n3)[C@H]2SC1 (stereo in doubt)	-4.1%	nt	-85.2*	nt	-89.6*
CC[C@@H](C(=O)[C@@H](C)[C@@H](O)[C@H](C)[C@@H]1O[C@@H]([C@@H](CC)C(=O)O)CC[C@@H]1C)[C@H]1O[C@]2(C=C[C@@H](O)[C@]3(CC[C@@](C)([C@H]4CC[C@](O)(CC)[C@H](C)O4)O3)O2)[C@H](C)C[C@@H]1C	2.1%	nt	0.4	nt	4.9
O=C(N/N=C/c1ccccn1)c1cccc(S(=O)(=O)Nc2ccccc2Cl)c1	-1.9%	-10.1	3.9	0.0%	-85.5*
O=C(CNS(=O)(=O)c1ccc([N+](=O)[O-])cc1)N/N=C\c1ccc(O)cc1	-2.4%	1.8	nt	1.5%	1.2
Cc1ccc2nc(-c3cccnc3)c(Nc3ccccc3C)n2c1	2.5%	-8.4	-13.0	14.0%	-12.2
CCc1nnc(NC(=O)c2cc(Cl)ccn2)s1	3.0%	-7.9	-92.9*	?	-76.6*
COc1ccc(C(=O)N/N=C(\C)c2ccccn2)cc1OC	-1.8%	-3.9	-93.2*	?	-89.3*
O=[N+]([O-])c1cc(CN2CCCC2)c2cccnc2c1O	-4.2%	-19.8	-1.0	2.3%	-79.3*
CCn1c2ccc(C)cc2c2nc3cc(C(=O)O)ccc3nc21	17.7%	-4.9	-65.5*	?	-69.0*
SMILES	S-ASM inh	TSHR antagonist	CtBP-E1A inh	Chronic BCR inh	Six1-Eya2 inh
c1ccc(N/N=C(\Cc2nc3ccccc3[nH]2)c2ccccc2)cc1	-12.4%	1.8	-13.2	?	-11.0
COc1ccccc1N1CCN(CCN(C(=O)c2ccc(I)cc2)c2ccccn2)CC1	nt	-16.5	nt	nt	nt
NC(=S)c1ccc[n+]([C@@H]2O[C@@H](COP(=O)([O-])OP(=O)(O)OC[C@H]3O[C@@H](n4cnc5c(N)ncnc54)[C@H](OP(=O)(O)O)[C@@H]3O)C(O)C2O)c1 (stereo partly drawn)	nt	-11.7	nt	nt	nt
CN(C1=C(N2CCCCC2)C(=O)c2ccccc2C1=O)c1ccccc1	-25.9%	-27.4	-1.5	26.8%	-83.3*
COc1cccc(CNC(=O)CN2C(=O)N(c3cc(C)ccc3C)S(=O)(=O)c3ccccc32)c1OC	nt	nt	nt	-7.2%	nt
S=c1[nH]nc(-c2ccccn2)n1/N=C/c1ccco1	3.3%	-0.1	-0.4	?	-73.9*
O=C(Cn1ncc2c([nH]c3ccccc32)c1=O)Nc1cccnc1	1.9%	13.0	nt	-2.6%	3.0
CC(=O)c1ccc(NC(=O)CSc2nc(=O)n(Cc3ccncc3)c3c2CCC3)cc1	nt	nt	nt	-12.4%	nt
O=C(N/N=C/c1ccccn1)c1ccc(N/N=C/c2ccccn2)cc1	4.2%	-13.4	8.2	?	4.7
COc1cccc(/C=N/Nc2nccnc2Cl)c1O	-1.1%	-9.8	-92.7*	?	-79.5*
O=C(NC(=S)Nc1ccccn1)c1cccc([N+](=O)[O-])c1	2.5%	2.5	-73.9*	-16.2%	?
CC1(C)CC(=O)C2=C(C1)O[C@@]1(c3ccsc3)Cc3cc(C#N)ccc3C2O1	nt	nt	nt	11.3%[9.22 µM]	nt
COc1ccc2cc(C(=O)N/N=C/c3sc4ccccc4c3O)ccc2c1	-13.9%	2.7	?	?	?
O=[N+]([O-])c1ccc(NN=Cc2ccc(O)cc2O)nc1	1.2%	nt	-74.3*	nt	-69.3*
C(=NNc1ccc2ccccc2n1)c1ccccn1	nt	nt	-69.0*	nt	-69.0*
CC(=NNC(=S)N1CCN(c2ccccn2)CC1)c1nccs1	-0.3%	nt	-93.6*	nt	-91.1*
NC(=S)N=Nc1c(O)cc(O)c2[nH]c(=O)ccc12	-5.5%	nt	-2.9	nt	-84.5*
Nc1ccc(C(=O)Nc2ccccc2C(=O)O)cc1	2.3%	-3.4	?	?	-26.5
COc1ccccc1C=NNc1ccc([N+](=O)[O-])cn1	4.2%	nt	7.4	nt	1.7
COc1ccccc1CNC(=O)c1ccc2nc(-c3ccccc3)c(-c3ccccc3)nc2c1	nt	nt	nt	-0.1%	nt
CC(=O)OCC1OC(n2ccc3ccccc32)C(OC(C)=O)C(OC(C)=O)C1OC(C)=O (stereo not drawn)	5.8%	-4.8	-3.1	8.9%	2.2
Cc1ccc(C(=O)O)cc1-c1ccc(/C=C2/NC(=O)N(c3ccccc3)C2=O)o1	119.2%	-16.5	-20.4	?	-73.9*
COc1ccc2sc(N(Cc3cccnc3)C(=O)C3COc4ccccc4O3)nc2c1 (stereo not drawn)	nt	nt	nt	-14.2%	nt
Nc1cc2[nH]c(=O)c3ccccc3c2cc1[N+](=O)[O-]	-11.8%	nt	-72.2*	nt	-72.0*
COc1cc(/C=N/NC(=O)c2cc(-c3cccn3C)n[nH]2)cc(OC)c1OC	-0.6%	-3.5	-74.6*	?	-66.9*
O=[N+]([O-])c1cc2cccnc2c2ncccc12	2.8%	2.5	nt	-4.2%	?
COc1cccc(NC(=O)CSc2nn3c(=O)c(C)nnc3s2)c1	5.2%	-12.4	-98.7*	8.7%	-77.0*
Cc1nc2ncccn2c1-c1csc(Nc2ccc(O)cc2)n1	-3.8%	-13.7	-90.0*	?	-87.2*
